TWEAK Fn14 block: TWEAK-Fn14 signaling inhibition; TWEAK-stimulated Fn14 reporter cells, luciferase luminescence, 8 h; inhibition, % at 10 µM; hit rate 2% among 360,000; AID 1159606; in the data active means inhibition above about 50%
MITF act: activators of MITF-driven TRPM1 promoter activity in SK-MEL-5 cells; hit rate 0.75% among 300,000; SK-MEL-5 TRPM1-promoter luciferase, 24 h; % of positive control, neutral wells = 0; activation, % at 12.5 µM;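 active means mean activation of at least 80% with every replicate also reaching 80%; inconclusive means mean reaches 80% but some replicate falls short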
TROY NFkB inh: inhibitors of TROY-dependent NF-kB signaling | hit rate 0.98% among 360,000 | Q293 LMP1-TROYcd NF-kB luciferase reporter, 4 h | AID 1347056 | inhibition, % at 10 µM;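 active means compounds whose plate-normalised and pattern-corrected inhibition of the luciferase reporter signal at the single screening dose is 50% or more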
LGR2 inh: inhibitors of bursicon-induced Drosophila LGR2 receptor cAMP signaling | HEK293 LGR2, CRE-luciferase, bursicon-stimulated, 4 h | inhibition, % at 9.99 µM | hit rate 0.35% among 380,000;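 active means drop in luminescence signal, shown as inhibition above about 50% in the replicate tests, limit read from the data, passing the limit was not always enough; inconclusive means probably only some replicates passing the limit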;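 further: agonist challenge used bursicon conditioned medium at about half maximal strength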
MITF TRPM1 inh: inhibitors of MITF-driven TRPM1 promoter in melanoma cells. hit rate 0.83% among 330,000. SK-MEL-5 TRPM1 promoter luciferase, 24 h. inhibition, % at 12.5 µM. AID 488899;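 active means mean inhibition across replicates of 60% or more, whatever share of single replicates reaches that level; inconclusive means some that reach 60%, reason not given; inactive means mean inhibition across replicates below 60%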
LMP1 NFkB inh: inhibitors of Epstein-Barr LMP1-induced NF-kappaB reporter; LMP1-induced NF-kappaB luciferase reporter cells, luminescence; inhibition, % at 12.5 µM; hit rate 0.69% among 350,000; AID 504558; in the data active means inhibition above about 41%; inconclusive means no clear call, values can overlap the other calls
Large screens that a line does not name were inactive. Hits are enriched below; roughly 3% of the tested compounds scored in any of these assays.

O=C(Nc1ccc(F)cc1)c1cc(-c2ccccc2)no1	none
N#Cc1nc(Cl)c(Cl)c(NN)c1Cl	TROY NFkB inh 62
COc1ccc(-c2cc(-c3ccccc3)c(C#N)c(S(C)=O)n2)cc1 (centres undefined)	MITF TRPM1 inh 70 (no result: LGR2 inh)
Cc1cccc(C)c1NC(=O)CN(C)C(=O)Cc1cccc(C(F)(F)F)c1	TWEAK Fn14 block 54.7
O=C(c1ccco1)N1CCN(c2nc3ccccc3c(=O)n2-c2ccccc2)CC1	TROY NFkB inh 61 (no result: MITF act, LGR2 inh)
O=C(c1nn2c(C(F)(F)F)cc(-c3cccs3)nc2c1Cl)N1CCCc2ccccc21	TWEAK Fn14 block 54.2
Cc1ccc(C(=O)/C=C/c2ccc3c(c2)OCCO3)c(O)c1	none
O=c1cc(CO)oc(C(Nc2ccccn2)c2ccc(F)cc2)c1O (centres undefined)	none (no result: LGR2 inh)
S=C(Nc1ccc(N2CCOCC2)cc1)Nc1ccc2snnc2c1	TWEAK Fn14 block 73, TROY NFkB inh 76
O=C(Nc1ccc(OC(F)F)c(Cl)c1)c1cccc(OC(F)F)c1	MITF act 88 (no result: LGR2 inh)
COc1cc(/C=N/N=C(N)N)ccc1OCc1ccc(Cl)cc1	TWEAK Fn14 block 81, TROY NFkB inh 62, MITF TRPM1 inh 89
CCN(CC)C(=O)C1CCCN(C(=O)c2ccc3nc(-c4cccc(OC)c4)oc3c2)C1 (centres undefined)	none (no result: MITF act, MITF TRPM1 inh)
CC1CN(CCCCSc2ccc(Cl)cc2)CC(C)O1 (centres undefined)	TWEAK Fn14 block 90
O=C(c1ccccc1)N1C[C@H]2[C@@H](c3ccccc31)[C@@H](CO)N2S(=O)(=O)c1ccccc1	none (no result: TWEAK Fn14 block, MITF act, TROY NFkB inh, MITF TRPM1 inh, LMP1 NFkB inh)
CC(/C=N/NC(=O)c1cccs1)=C\c1ccccc1	MITF act 98.5
CCc1ccc(OCc2ccc(C(=O)OC)o2)cc1	MITF act 89
COCCN1Cc2cccc(C(=O)Nc3ccc(C)cc3)c2C1=O	none
Cc1c(C(=O)NCc2cccnc2)oc2ccc(S(=O)(=O)N3CCC4(CC3)OCCO4)cc12	none (no result: LGR2 inh)
N#CCSc1nc2sc3c(c2c(=O)n1C1CCCCC1)CCCC3	TWEAK Fn14 block 58 (no result: MITF act, LGR2 inh)
CCN(CC)C(=O)c1sc(NC(=O)Cc2cccs2)c(C#N)c1C	none
O=C(CCc1ccccc1)OCCN1CCOCC1	none (no result: LGR2 inh)
Nn1c(SCC(=O)Nc2ccc3c(c2)OCCO3)nnc1-c1ccccn1	TWEAK Fn14 block 77.4
Cc1sc(NC(=O)Cc2ccc3c(c2)OCO3)nc1-c1ccc2c(c1)CCN2C(=O)c1ccc(F)cc1	none
CCc1nc(Nc2ccc(OC)c(OC)c2)c2nnn(Cc3ccccc3Cl)c2n1	TWEAK Fn14 block 52, MITF TRPM1 inh 71 (no result: LGR2 inh)
O=[N+]([O-])c1ccc(Sc2cc[n+]([O-])c3ccccc23)c([N+](=O)[O-])c1	TWEAK Fn14 block 77, LGR2 inh inconclusive, MITF TRPM1 inh 90
CCC(=O)NC(c1ccc(OC)cc1)c1cc(Cl)c2cccnc2c1O (centres undefined)	none
O=C1c2ccccc2-c2nnc(-c3ccccc3)cc21	TWEAK Fn14 block 71.6 (no result: LGR2 inh)
NC(=Nc1nc(-c2ccccn2)cc2ccccc12)c1ccccn1	MITF TRPM1 inh 65, LMP1 NFkB inh 67
Cc1ccc(NC(=O)c2noc3c2CCC3)cc1C	TWEAK Fn14 block 56
CC1CCCN(S(=O)(=O)c2ccc(NC(=O)CNC3CCCC3)cc2)C1 (centres undefined)	none
O=C(C[C@@H]1CC[C@@H]2[C@H](COC[C@@H](O)CN2C(=O)c2ccc3c(c2)OCO3)O1)NCCN1CCCCC1	none (no result: TWEAK Fn14 block, MITF act, TROY NFkB inh, MITF TRPM1 inh, LMP1 NFkB inh)
C[C@@H]1CN([C@@H](C)CO)S(=O)(=O)c2ccc(-c3cccc(F)c3)cc2O[C@H]1CN(C)C(=O)C1CC1	none (no result: TWEAK Fn14 block, MITF act, TROY NFkB inh, MITF TRPM1 inh, LMP1 NFkB inh)
CCOC(=O)c1sc(-c2ccc(F)cc2)cc1N	MITF act 98
COCC(=O)Nc1ccc2c(c1)C(=O)N(C)[C@@H]1CC[C@@H](CC(=O)NCCc3ccncc3)O[C@H]1CO2	none (no result: TWEAK Fn14 block, MITF act, TROY NFkB inh, MITF TRPM1 inh, LMP1 NFkB inh)
COc1ccc2cc3cc(C(=O)Nc4cc(OC)c(OC)c(OC)c4)oc3nc2c1	TWEAK Fn14 block 63.5 (no result: LGR2 inh)
O=C(C[C@H]1CC[C@@H]2[C@H](COC[C@H](O)CN2C(=O)Nc2ccc(F)cc2)O1)NCCc1ccccc1	none (no result: TWEAK Fn14 block, MITF act, TROY NFkB inh, MITF TRPM1 inh, LMP1 NFkB inh)
C[C@H](CO)N1C[C@H](C)[C@H](CN(C)C(=O)Cc2ccccc2)OCCCC[C@H](C)Oc2ccc(NS(=O)(=O)c3cn(C)cn3)cc2C1=O	none (no result: TWEAK Fn14 block, MITF act, TROY NFkB inh, MITF TRPM1 inh, LMP1 NFkB inh)
C[C@@H](NC(=O)C[C@H]1CC[C@@H]2[C@H](COC[C@H](O)CN2C(=O)Nc2cc(Cl)cc(Cl)c2)O1)c1ccccc1	none (no result: TWEAK Fn14 block, MITF act, TROY NFkB inh, MITF TRPM1 inh, LMP1 NFkB inh)
COc1ccc2cc(C(=O)NC3CCCCC3)c(=O)oc2c1	LMP1 NFkB inh 81
C=CCOC(=O)/C(=C\c1ccccc1)NC(=O)c1ccc(C)cc1	TROY NFkB inh 51
CC(=O)Nc1ccc(NC(=O)c2cc(=O)c3ccccc3o2)cc1	none
CC(C)CC#Cc1cnc2c(c1)C(=O)N([C@@H](C)CO)C[C@@H](C)[C@H](CN(C)C(=O)NC1CCCC1)O2	none (no result: TWEAK Fn14 block, MITF act, TROY NFkB inh, MITF TRPM1 inh, LMP1 NFkB inh)
C[C@H](CO)N1C[C@H](C)[C@@H](CN(C)C)Oc2ccc(NC(=O)Nc3ccc(C(F)(F)F)cc3)cc2CC1=O	none (no result: TWEAK Fn14 block, MITF act, TROY NFkB inh, MITF TRPM1 inh, LMP1 NFkB inh)
COc1ccc(C(CCN2CCCC2)c2c(OC)cc(OC)c3c(-c4ccccc4)cc(=O)oc23)cc1 (centres undefined)	MITF TRPM1 inh 67
COc1ccc(S(=O)(=O)Nc2ccc3c(c2)C(=O)N([C@@H](C)CO)C[C@@H](C)[C@@H](CN(C)C(=O)Nc2ccccc2)OCCCC[C@H](C)O3)cc1	none (no result: TWEAK Fn14 block, MITF act, TROY NFkB inh, MITF TRPM1 inh, LMP1 NFkB inh)
O=S(=O)(c1ccccc1)N1C[C@H]2[C@@H](c3ccccc31)[C@@H](CO)N2Cc1ccccc1	none (no result: TWEAK Fn14 block, MITF act, TROY NFkB inh, MITF TRPM1 inh, LMP1 NFkB inh)
O=C(C[C@@H]1C=C[C@H](NC(=O)Nc2ccc(C(F)(F)F)cc2)[C@@H](CO)O1)NCCN1CCCC1	none (no result: TWEAK Fn14 block, MITF act, TROY NFkB inh, MITF TRPM1 inh, LMP1 NFkB inh)
Cc1ccc(SCc2cn3ccccc3n2)cc1	MITF act 96
Cc1nc(-c2coc3cc(O)c(C)cc3c2=O)cs1	TWEAK Fn14 block 65 (no result: LGR2 inh)
CCC(C)Nc1nc(-c2cccc(OC)c2O)nc2ccccc12 (centres undefined)	TWEAK Fn14 block 64, TROY NFkB inh 60 (no result: LGR2 inh)
COc1cccc(NC(=O)C(=O)NCCC2CCCCN2S(=O)(=O)c2ccccc2)c1 (centres undefined)	MITF act 110
O=C(NCc1ccccn1)C1CCCN(S(=O)(=O)c2cc(Cl)ccc2Cl)C1 (centres undefined)	MITF TRPM1 inh 98 (no result: LGR2 inh)
COc1ccc(OCCCN(C)Cc2ccccc2)cc1	TWEAK Fn14 block 76
O=C(OCc1ccccc1)c1ccccc1	none (no result: MITF act, LGR2 inh, MITF TRPM1 inh)
CCOC(=O)Nc1ccc2nc(Sc3ccc(Cl)cc3)sc2c1	TROY NFkB inh 82
COc1ccc2c3c(n(C)c2c1)[C@H](CO)N(CC1CCOCC1)CC31CCN(Cc2nccs2)CC1	none (no result: TWEAK Fn14 block, MITF act, TROY NFkB inh, MITF TRPM1 inh, LMP1 NFkB inh)
Cc1cccc(C2(c3cccc(C)c3)CC2C(=O)Nc2ccc([N+](=O)[O-])cc2O)c1 (centres undefined)	TWEAK Fn14 block 74, TROY NFkB inh 60, MITF TRPM1 inh 66
O=C(c1cccs1)c1no[n+]([O-])c1C(=O)c1cccs1	MITF TRPM1 inh 67 (no result: LGR2 inh)
COc1ccc(NC(=O)N2CCCCN3[C@H](CO)[C@H](c4ccc(-c5ccccc5F)cc4)[C@@H]3C2)cc1	none (no result: TWEAK Fn14 block, MITF act, TROY NFkB inh, MITF TRPM1 inh, LMP1 NFkB inh)
O=C(CCl)Nc1cccc(-c2cnc3ccccc3n2)c1	TWEAK Fn14 block 85, MITF TRPM1 inh 73 (no result: LGR2 inh)
Cc1c(C(=O)NCc2ccccn2)oc2ccc(Br)cc12	MITF act 97
O=C(C[C@H]1CC[C@@H]2[C@H](COC[C@@H](O)CN2S(=O)(=O)c2ccc(Oc3ccccc3)cc2)O1)Nc1ccccc1	none (no result: TWEAK Fn14 block, MITF act, TROY NFkB inh, MITF TRPM1 inh, LMP1 NFkB inh)

Bioassay records (PubChem)
